Source: PubChem BioAssay (Tox21)
Results filed as inconclusive are left out. Entries that show only a call come without a potency. Calls of active or inactive are those of the source. Calls follow the shape of the dose curve; as a rule, active = well fitted activation curve with a large enough effect in the repeat runs; inconclusive = weak or mixed curves; inactive = flat fitted curve, though single readings scatter.

Experiment: A CellTox Green Cytotoxicity Assay to monitor cytotoxicity in HepG2 cells - 16 hour (AID 1224876); also: nearly all actives have a fitted effect of over 45% in size
Settings: CellTox Green fluorescence; series mostly up to 76.8 µM
From the text: National Center for Advancing Translational Sciences [NCATS]
NIH Chemical Genomics Center [NCGC]
U.S. Environmental Protection Agency [EPA]
National Institutes of Environmental Health Sciences [NIEHS]
National Toxicology Program [NTP]
Cell-based models are critical for drug discovery. Determining the natural cytotoxic effects resulting from test compounds is an essential research activity. A CellTox Green Cytotoxicity Assay to monitor cytotoxicity in real time of continues cell culture during 40 hours of the compound treatment was used to screen Tox21 10K library compounds in HepG2 cells. CellTox Green Cytotoxicity Assay is a nonlytic, homogeneous, biofluorescent method to measure cytotoxicity in cell culture after experimental manipulation. The assay system uses a proprietary asymmetric cyanine dye that is excluded from viable cells but preferentially stains the dead cell's DNA. […] Viable cells produce no appreciable increases in fluorescence. Therefore, the fluorescence signal produced by the binding interaction with dead cell DNA is proportional to cytotoxicity.
The mixture of HepG2 cell suspension and reagents were dispensed at 600cells/6 ul/well in 1536-well tissue culture treated black solid bottom plates using a Multidrop dispenser. After the assay plates were incubated at a 37 C/5% CO2 incubator for 5 hours, 23 nL of compounds dissolved in DMSO, positive and negative controls was transferred to the assay plate by a pintool work station. The plates were incubated at 37 C for 40 hours. The fluorescence intensity were measured at 0h, 8h, 16h, 24h, 32h and 40h time points using ViewLux plate reader during compound treatment.
Potency is read from the fitted curve at half-maximal effect.

| SMILES | Potency |
| --- | --- |
| Cn1c(=O)[nH]c2ncn(C)c2c1=O | inactive |
| O=C1CCC(=O)N1 | inactive |
| CCSCC | inactive |
| CC(C)c1ccc2sc3ccccc3c(=O)c2c1 | inactive |
| COc1cc(OC)nc(NC(=O)NS(=O)(=O)Nc2ccccc2C(=O)N(C)C)n1 | inactive |
| CC1=C(/C=C/C(C)=C/C=C/C(C)=C\C(=O)O)C(C)(C)CCC1 | inactive |
| CCCCCCCCc1ccc(Nc2ccc(CCCCCCCC)cc2)cc1 | inactive |
| Nc1cc([N+](=O)[O-])cc(Cl)c1O | inactive |
| Cc1ccc2sc3cccc(C)c3c2c1 | inactive |
| O=C(CCCCCCCCc1cccnc1)N1CCC(C=C(c2ccccc2)c2ccccc2)CC1 | inactive |
| CCC1(C)C(=O)N(Cl)C(=O)N1Cl (stereo not given) | inactive |
| Cc1ccc(C2OC[C@@H]3OC(c4ccc(C)cc4)O[C@H]([C@H](O)CO)[C@@H]3O2)cc1 (stereo not given in full) | inactive |
| CCOC(=O)[C@H](O)[C@@H](O)C(=O)OCC | inactive |
| C/C=C/C(=O)C1=C(C)C=CCC1(C)C | inactive |
| O=[N+]([O-])c1ccc(CO)cc1 | inactive |
| C[C@H]1O[C@@H](O[C@H]2CC[C@@]3(C)[C@H](CC[C@@H]4[C@@H]3C[C@@H](O)[C@]3(C)[C@@H](C5=CC(=O)OC5)CC[C@]43O)C2)C[C@H](O)[C@@H]1O[C@H]1C[C@H](O)[C@H](O[C@H]2C[C@H](O)[C@H](O[C@@H]3O[C@H](CO)[C@@H](O)[C@H](O)[C@H]3O)[C@@H](C)O2)[C@@H](C)O1 | inactive |
| CCC(O)CO (stereo not given) | inactive |
| CCC(=O)OC/C=C(\C)CCC=C(C)C | inactive |
| CC(O)(c1ccc(Cl)cc1)c1ccc(Cl)cc1 | 49 µM (active) |
| c1ccc2c(c1)-c1ccc3ccc4cccc5cc-2c1c3c45 | inactive |

| SMILES | Potency |
| --- | --- |
| Cc1ccc(N=Nc2c(O)ccc3ccccc23)c(C)c1 | inactive |
| Cc1c(Cl)c(=O)oc2cc(O)ccc12 | inactive |
| O=C(NCc1ncc(C(F)(F)F)cc1Cl)c1c(Cl)cccc1Cl | inactive |
| CCN(CC)c1ccc2c(c1)Oc1cc(N(CC)CC)ccc1C21OC(=O)c2ccccc21 | 23.9 µM (active) |
| CCOC=C(C(=O)OCC)C(=O)OCC | inactive |
| CN[C@H]1CC[C@@H](c2ccc(Cl)c(Cl)c2)c2ccc(S(N)(=O)=O)cc21 | 43.6 µM (active) |
| C=CC(=O)OCC(Br)CBr (stereo not given) | inactive |
| Nc1ccc2c(S(=O)(=O)O)cccc2c1S(=O)(=O)O | inactive |
| ClC(c1ccccc1)(c1ccccc1)c1ccccc1 | inactive |
| O=c1cc[nH]cc1 | inactive |
| CC/C(=C(/c1ccc(O)cc1)c1ccc(OCCN(C)C)cc1)c1ccccc1 | 25.7 µM (active) |
| CCCCCCCCCCCC(=O)Cl | inactive |
| Cc1cccc2c1ccc1ccccc12 | inactive |
| Oc1ccc2c(c1)CCC2 | inactive |
| Cc1cccc(C)c1C | inactive |
| Cc1cc(C)c(O)c(C(C)(C)C)c1 | inactive |
| CO[Si](OC)(c1ccccc1)c1ccccc1 | inactive |
| S=C1NC=NC2N=CNC12 (stereo not given) | inactive |
| O=C1c2ccccc2C(=O)c2c(Cl)cccc21 | inactive |
| CC(=O)CC(N)=O | inactive |
